Assay results reported in PubChem BioAssay (Tox21).
Results filed as inconclusive are left out. Activity calls are given as the source filed them. Unless noted, the call rests on the fitted dose curve; in most records, active means well fitted curve in the direction sought with a large enough effect in the repeat runs; inconclusive means weak or mixed curves; inactive means no such curve, though single readings can be large; an effect the other way counts as inactive or inconclusive.

Assays:
[1] = A CellTox Green Cytotoxicity Assay to monitor cytotoxicity in HEK293 cells - 32 hour (AID 1224881); further: nearly all actives have a fitted effect of over 40% in size
Outline: (§1)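 Homogeneous no-lysis format: HEK293 cell suspension mixed with CellTox Green reagent, seeded, incubated 5 h at 37 C/5% CO2, then dosed by pintool with compound in DMSO.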

[2] = A CellTox Green Cytotoxicity Assay to monitor cytotoxicity in HepG2 cells - 0 hour (AID 1224882); further: nearly all actives have a fitted effect of over 35% in size
Outline: (§2)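 Fluorescent DNA-binding dye, 600 HepG2 cells/well, 5 h preincubation then compound in DMSO; same plates read at 0–40 h, 37 C.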

[3] = A CellTox Green Cytotoxicity Assay to monitor cytotoxicity in HepG2 cells - 32 hour (AID 1224883); further: nearly all actives have a fitted effect of over 50% in size
Outline: as §2

[4] = A CellTox Green Cytotoxicity Assay to monitor cytotoxicity in HEK293 cells - 8 hour (AID 1224884); further: nearly all actives have a fitted effect of over 35% in size
Outline: as §1

[5] = qHTS RealTime-Glo MT Cell Viability Assay in HepG2 cells - 16 hour (AID 1224885); further: nearly all actives have a fitted effect of over 50% in size
Outline: (§3)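 Compound treatment began 5 h after plating HepG2 cells (600/well) with NanoLuc luciferase and prosubstrate. Plates stayed at 37 C for 40 h; luminescence was captured at six time points, 0 h through 40 h.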

[6] = qHTS RealTime-Glo MT Cell Viability Assay in HEK293 cells - 24 hour (AID 1224886); further: top concentration of the series differs between compounds; nearly all actives have a fitted effect of over 50% in size
Outline: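 Quantitative high-throughput screen of the Tox21 10K library in HEK293: cells and RealTime-Glo reagents plated together, compound added at 5 h, luminescence monitored through 40 h at 37 C.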

[7] = qHTS RealTime-Glo MT Cell Viability Assay in HEK293 cells - 8 hour (AID 1224887); further: top concentration of the series differs between compounds; nearly all actives have a fitted effect of over 50% in size
Outline: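 Measured as luminescence from the same continuously cultured HEK293 wells at successive time points (0, 8, 16, 24, 32, 40 h) after compound addition. Reagent present from seeding; dosing at 5 h; incubation 37 C.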

[8] = A CellTox Green Cytotoxicity Assay to monitor cytotoxicity in HEK293 cells - 16 hour (AID 1224888); further: nearly all actives have a fitted effect of over 35% in size
Outline: as §1

[9] = A CellTox Green Cytotoxicity Assay to monitor cytotoxicity in HepG2 cells - 8 hour (AID 1224890); further: nearly all actives have a fitted effect of over 45% in size
Outline: as §2

[10] = qHTS assay to identify small molecule antagonists of the estrogen receptor alpha (ER-alpha) signaling pathway using the BG1 cell line in the presence of 0.1 nM 17-beta-estradiol - cell viability counter screen (AID 1259241); further: nearly all actives have a fitted effect of over 40% in size
Outline: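 VM7Luc4E2, 4,000 cells/well, phenol red-free medium + 10% charcoal-stripped FBS; 24 hr plating; cpd + 0.1 nM E2 final, 22 hr 37C/5% CO2; CellTiter-Fluor 30 min, fluorescence.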

[11] = qHTS assay to identify small molecule antagonists of the androgen receptor (AR) signaling pathway using the MDA cell line in the presence of 0.5 nM R1881 - cell viability counter screen (AID 1259242); further: nearly all actives have a fitted effect of over 45% in size
Outline: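 Human breast carcinoma MDA-kb2 cells, cultured without CO2, receive compounds alongside 0.5 nM (final) R1881 agonist. After 16 hr at 37C, viability is taken as live-cell protease signal.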

[12] = molecular target: Androgen receptor (Homo sapiens) (UniProt P10275); experiment: qHTS assay to identify small molecule antagonists of the androgen receptor (AR) signaling pathway using the MDA cell line in the presence of 0.5 nM R1881 (AID 1259243); further: nearly all actives have a fitted effect of over 50% in size
Outline: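 Cells: MDA-kb2 (MMTV-luc). Stimulus: 0.5 nM R1881. Time: 16 hr, 37C, no CO2. Detection: ONE-Glo luminescence after 30 min at RT.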

[13] = molecular target: Estrogen receptor (Homo sapiens) (UniProt P03372); experiment: qHTS assay to identify small molecule antagonists of the estrogen receptor alpha (ER-alpha) signaling pathway using the BG1 cell line in the presence of 0.1 nM 17-beta-estradiol (AID 1259244); further: nearly all actives have a fitted effect of over 50% in size
Outline: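 Seeding of stripped-serum-adapted VM7Luc4E2 cells, 24 h attachment, compound transfer, then 0.1 nM final 17beta-estradiol; after 22 h incubation, ONE-Glo reagent and luminescence reading.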

[14] = qHTS assay to identify small molecule HDAC inhibitors (AID 1259364);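 further: wild-type HCT-116 cells with endogenous class I/II HDAC activity; top concentration of the series differs between compounds; nearly all actives have a fitted effect of over 45% in size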
Outline: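 After a 2 hr compound incubation (37C, 5% CO2), HCT-116 cells seeded at 1,500/well the day before received HDAC-Glo reagent; signal read as luminescence after 30 min at room temperature.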

[15] = qHTS assay to identify small molecule HDAC inhibitors - cell viability counter screen (AID 1259365)
Outline: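 Luminescence from CellTiter-Glo, developed 30min at room temperature, reports viability of wild-type HCT-116 cells treated 2hr with compounds at 37 C and 5% CO2 after overnight plating.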

[16] = qHTS assay to identify small molecule agonists of the sonic hedgehog signaling (Shh) pathway (AID 1259368; calls by dose curve;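 further: NIH/3T3-derived 3T3Gli1-Luc cells carrying a stable Gli1-driven firefly luciferase reporter; series mostly up to about 92 µM; nearly all actives have a fitted effect of over 15% in size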)
Outline: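 Stable NIH/3T3 Gli1-Luc reporter clone; 24 hr cpd exposure after a 4 hr settling period; luminescence endpoint.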

[17] = qHTS RealTime-Glo MT Cell Viability Assay in HepG2 cells - 0 hour (AID 1224889); further: nearly all actives have a fitted effect of over 50% in size
Outline: as §3

[18] = qHTS assay to identify small molecule agonists of the sonic hedgehog signaling (Shh) pathway - cell viability counter screen (AID 1259366); further: nearly all actives have a fitted effect of over 50% in size
Outline: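 Cytotoxicity counter screen run in the same wells as the Shh reporter assay. NIH/3T3 cells carrying a Gli1 response element–driven luciferase were treated with DMSO-dissolved compounds for 24hr, and live-cell protease activity was measured with CellTiter-Fluor.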

[19] = qHTS assay to identify small molecule antagonists of the sonic hedgehog signaling (Shh) pathway - cell viability counter screen (AID 1259367); further: nearly all actives have a fitted effect of over 55% in size
Outline: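 Viability was read by CellTiter-Fluor fluorescence in the same wells, reagent added 23 hr into compound treatment and incubated 1 hr at 37C. The 3T3 Gli1-Luc reporter cells (2,000/well) received conditioned medium after compound and ran 24 hr.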

[20] = qHTS assay to identify small molecule phospholipidosis (PLD) inducers (AID 1259344; active means well fitted curve in the direction sought with a large enough effect; an effect the other way counts as inactive or inconclusive)
Outline: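 Phospholipid accumulation was scored by imaging: fixed, Hoechst-counterstained HepG2 cells stained with LipidTOX Red after 24 h compound exposure at 37 C. Read-outs were pit count and pit intensity per well or per cell, with amiodarone and DMSO controls.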

Measured: Potency

Sequence of Estrogen receptor (Homo sapiens) (P03372 whole entry, looked up): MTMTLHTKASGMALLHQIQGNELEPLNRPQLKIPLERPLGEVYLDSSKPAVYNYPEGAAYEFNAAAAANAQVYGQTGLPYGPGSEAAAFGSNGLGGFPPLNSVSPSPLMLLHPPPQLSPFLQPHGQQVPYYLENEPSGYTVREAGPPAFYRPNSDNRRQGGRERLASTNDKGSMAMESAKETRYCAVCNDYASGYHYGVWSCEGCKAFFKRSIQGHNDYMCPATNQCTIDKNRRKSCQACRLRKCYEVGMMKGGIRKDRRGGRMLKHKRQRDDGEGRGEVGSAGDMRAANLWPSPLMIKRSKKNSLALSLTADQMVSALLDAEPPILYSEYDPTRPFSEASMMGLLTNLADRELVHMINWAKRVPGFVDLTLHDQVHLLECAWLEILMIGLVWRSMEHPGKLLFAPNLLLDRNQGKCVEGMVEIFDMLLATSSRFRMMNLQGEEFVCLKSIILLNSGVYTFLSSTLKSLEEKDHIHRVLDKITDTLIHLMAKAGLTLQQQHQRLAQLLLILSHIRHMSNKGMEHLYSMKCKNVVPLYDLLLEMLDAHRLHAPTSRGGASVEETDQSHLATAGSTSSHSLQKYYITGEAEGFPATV
Sequence of Androgen receptor (Homo sapiens) (P10275 whole entry, looked up): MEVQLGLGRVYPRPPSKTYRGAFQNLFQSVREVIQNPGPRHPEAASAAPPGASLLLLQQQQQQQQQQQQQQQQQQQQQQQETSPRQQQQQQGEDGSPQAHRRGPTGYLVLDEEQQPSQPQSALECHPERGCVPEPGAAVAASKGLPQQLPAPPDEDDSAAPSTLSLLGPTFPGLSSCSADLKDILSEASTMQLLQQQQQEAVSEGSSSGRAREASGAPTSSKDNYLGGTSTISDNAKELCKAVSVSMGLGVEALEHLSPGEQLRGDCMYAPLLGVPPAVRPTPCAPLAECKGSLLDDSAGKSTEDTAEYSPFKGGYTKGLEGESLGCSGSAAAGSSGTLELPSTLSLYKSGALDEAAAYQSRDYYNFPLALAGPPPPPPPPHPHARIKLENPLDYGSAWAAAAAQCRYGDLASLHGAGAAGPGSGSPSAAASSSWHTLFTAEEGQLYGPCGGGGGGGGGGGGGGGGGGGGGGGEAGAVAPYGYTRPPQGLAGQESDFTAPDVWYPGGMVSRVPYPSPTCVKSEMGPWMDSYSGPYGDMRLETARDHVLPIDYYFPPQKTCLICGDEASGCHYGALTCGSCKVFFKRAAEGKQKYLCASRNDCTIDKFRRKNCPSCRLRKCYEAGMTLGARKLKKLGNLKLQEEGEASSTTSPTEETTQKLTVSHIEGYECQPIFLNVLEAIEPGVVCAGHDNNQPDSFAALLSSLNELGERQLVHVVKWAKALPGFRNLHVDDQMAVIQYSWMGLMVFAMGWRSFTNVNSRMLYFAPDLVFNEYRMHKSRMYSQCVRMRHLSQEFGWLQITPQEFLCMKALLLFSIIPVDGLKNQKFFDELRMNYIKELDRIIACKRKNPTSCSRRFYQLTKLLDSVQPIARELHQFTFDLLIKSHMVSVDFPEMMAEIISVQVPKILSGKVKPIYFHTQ

CCOC(=O)C(c1c(O)c2ccccc2oc1=O)c1c(O)c2ccccc2oc1=O
not listed: [17] | [18] | [19] | [20]
inactive: all other assays above

O=[N+]([O-])c1ccc(CBr)cc1
not listed: [6] | [12] | [19] | [20]
inactive: all other assays above

ClCCCN1CCN(c2cccc(Cl)c2)CC1
not listed: [6] | [12] | [20]
inactive: all other assays above

Cc1cccc(C#N)c1
not listed: [6] | [8] | [12] | [20]
inactive: all other assays above

O=NN1CCN(N=O)CC1
not listed: [5] | [12] | [20]
inactive: all other assays above

O=C(CCCN1CCC(n2c(=O)[nH]c3ccccc32)CC1)c1ccc(F)cc1
not listed: [6] | [7] | [12] | [13] | [19]
inactive: all other assays above

BrCCCCCCBr
not listed: [5] | [12] | [20]
inactive: all other assays above

CNC(=O)O/N=C(\C)SC
not listed: [6] | [12] | [13] | [20]
inactive: all other assays above
